{
  "source": "PubChem BioAssay (NCI)",
  "note": "About 83,000 compounds went through this panel and 20% of them were active in at least one assay; those are over-represented in the sample as a whole.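 Note: values are percent growth. 100 is the growth of untreated cells, values between 100 and 0 indicate rising inhibition; between -100 and 0 indicates cell death.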 Values without a mark were called inactive. The source made the active and inactive calls. Rule for the calls: active = growth percent below 10; inactive = the rest.",
  "data": [
    {"test_system": "ACHN renal", "assay": "NCI-60 one-dose screen, 48 h (100 = growth as untreated, 0 = no growth, -100 = all killed)", "conditions": "10 µM unless noted", "values": [
      {"smiles": "O=c1ccn(-c2ncnc3nc[nH]c23)cc1", "growth": "99.3%"},
      {"smiles": "CCN(CC)c1ccc(CNc2ccnc3ccccc23)cc1", "growth": "75.8%"},
      {"smiles": "COc1ccc(CN2CCc3c(Sc4ccccc4)nc(N)nc3C2=O)c(OC)c1", "growth": "65%"},
      {"smiles": "COc1ccc(/C=C\\c2cc(OC)c(OC)c(OC)c2)cc1OC(=O)c1cccc(Cn2cc(CCOC(=O)c3cccc(Cn4nnc5c4C(=O)c4ccccc4C5=O)c3)nn2)c1", "growth": "17.2%"},
      {"smiles": "CCCCN(CCCC)C(=O)CC", "growth": "112%"},
      {"smiles": "O=C1Nc2ccc3c(c2/C1=C\\c1cc2c(cc1Br)OCO2)OCO3", "growth": "11.4%"},
      {"smiles": "O=C1/C(=C/c2ccccc2)CN(C(=O)CCN2CCC(=NO)CC2)C/C1=C\\c1ccccc1", "growth": "-11% (active)"},
      {"smiles": "COc1ccc2c(c1)[nH]c(=O)c1c3cc(OC)ccc3cn21", "growth": "19.1%"},
      {"smiles": "COc1ccc(Nc2nc(N)nc3c2CCN(Cc2ccc(OC)cc2OC)C3=O)cc1", "growth": "80.7%"},
      {"smiles": "Cn1ccc(=O)c(S(N)(=O)=O)c1", "growth": "95.5%"},
      {"smiles": "Cc1cc(N/N=C/c2nc(-c3ccccc3)oc2C)c2cc(Br)ccc2n1", "growth": "89.9%"},
      {"smiles": "Cc1nn(-c2ccc([N+](=O)[O-])cc2)c2ncnc(NCCc3ccccc3)c12", "growth": "99.8%"},
      {"smiles": "CCN(CC)CCC(CNc1ccnc2cc(Cl)ccc12)c1ccc(Cl)cc1", "note": "(stereo not drawn)", "growth": "-74.5% (active)"},
      {"smiles": "OC(c1cc2cc(Br)ccc2c2cc(Br)ccc12)C1CCCCN1", "note": "(stereo not drawn)", "growth": "-73.4% (active)"},
      {"smiles": "C=C1CCC2C3(C)COC(c4c(OC)cccc4OC)OC3CCC2(C)C1C/C=C1/C(=O)OCC1O", "note": "(stereo not drawn)", "growth": "66%"},
      {"smiles": "COC(=O)c1cc2cc(-c3ccc(OC)cc3)cnc2[nH]1", "growth": "44%"},
      {"smiles": "Cc1ccc(S(=O)(=O)n2cc(C(=O)C(=O)N3CCOCC3)c3ccccc32)cc1", "growth": "83.9%"},
      {"smiles": "COc1ccc(-c2nc(/C=N/Nc3cc(C)nc4ccc(Cl)cc34)c(C)o2)cc1", "growth": "-100% (active)"},
      {"smiles": "O=C1c2ccccc2-c2ccccc2C1(Cl)Cl", "growth": "-67% (active)"},
      {"smiles": "COc1ccc(-c2cn(-c3cccc(C(=O)/C=C/c4cc(OC)c(OC)c(OC)c4)c3)c(=O)[nH]2)cc1OC", "growth": "81.8%"},
      {"smiles": "CCCCCCCCCCCCNC(=O)[C@H]1CSC(c2ccsc2)N1", "note": "(stereo partly drawn)", "growth": "-68.7% (active)"},
      {"smiles": "COc1cc(C2NN=C3c4ccccc4CCC32)cc(OC)c1OC", "note": "(stereo not drawn)", "growth": "80.3%"},
      {"smiles": "O=C(N/N=C/C=C\\c1ccccc1)C(=O)N/N=C/C=C/c1ccccc1", "growth": "125%"},
      {"smiles": "CN1CCN(Cc2ccc(NC(=O)c3cncc(C#Cc4cnc(N)c5ccncc45)c3)cc2C(F)(F)F)CC1", "growth": "2.28% (active)"},
      {"smiles": "N=C(N)c1ccc(-c2ccc(-c3ccc4ccccc4c3)s2)cc1", "growth": "97.1%"},
      {"smiles": "COc1cc(/C=C/C(=O)c2cccc(-n3cc(-c4cc(OC)c(OC)c(OC)c4)[nH]c3=O)c2)cc(OC)c1OC", "growth": "-57.6% (active)"},
      {"smiles": "N=C(N)c1ccc(-c2ccc(-c3ccc(-c4cccs4)s3)s2)cc1", "growth": "102%"},
      {"smiles": "COc1ccc(-c2ccc(-c3ccc(C(=N)N)s3)s2)cc1Cl", "growth": "16.9%"},
      {"smiles": "O=c1[nH]c2ccc(Br)cc2c2c1C(c1ccc(Cl)cc1)c1c(ncn3nc(-c4ccco4)nc13)O2", "note": "(stereo not drawn)", "growth": "65.4%"},
      {"smiles": "N=C(N)c1ccc(-c2cc(Cl)cc(Cl)c2)cn1", "growth": "91.3%"},
      {"smiles": "Cc1nc2ncccc2nc1Nc1ccc(S(=O)(=O)Nc2cncs2)cc1", "growth": "99.7%"},
      {"smiles": "Cc1cc(N/N=C/c2nc(-c3ccccc3)oc2C)c2cc(Cl)ccc2n1", "growth": "-80.1% (active)"},
      {"smiles": "Cc1nc2ncccc2nc1Nc1ccc(S(=O)(=O)Nc2ccccn2)cc1", "growth": "95.2%"},
      {"smiles": "NC(=S)N/N=C1\\CCCC(C(F)(F)F)C1", "note": "(stereo not drawn)", "growth": "91.8%"},
      {"smiles": "Oc1ccc2cc(Br)ccc2c1-c1c(O)ccc2cc(Br)ccc12", "growth": "23.1%"},
      {"smiles": "CCC(=O)Oc1ccc(/C(=C(/C)Cc2cccc(OC)c2)c2ccc(OCCN(C)C)cc2)cc1", "growth": "99.5%"},
      {"smiles": "COC1=C(OC)C(=O)C(CCCCCCCCCC[P+](c2ccccc2)(c2ccccc2)c2ccccc2)=C(C)C1=O", "growth": "-25.9% (active)"},
      {"smiles": "O=C(CN1CCN(c2cc3c(cc2F)c(=O)c(C(=O)N/N=C/c2ccccc2O)cn3C2CC2)CC1)N/N=C\\c1ccccc1O", "growth": "13.5%"},
      {"smiles": "COc1ccc(-c2ccc(-c3ccc(C(=N)N)cn3)s2)cc1OC", "growth": "93.8%"}
    ]},
    {"test_system": "CAKI-1 renal", "assay": "NCI-60 one-dose screen, 48 h (100 = growth as untreated, 0 = no growth, -100 = all killed)", "conditions": "10 µM unless noted", "values": [
      {"smiles": "O=c1ccn(-c2ncnc3nc[nH]c23)cc1", "growth": "74.6%"},
      {"smiles": "CCN(CC)c1ccc(CNc2ccnc3ccccc23)cc1", "growth": "61.9%"},
      {"smiles": "COc1ccc(CN2CCc3c(Sc4ccccc4)nc(N)nc3C2=O)c(OC)c1", "growth": "27.7%"},
      {"smiles": "COc1ccc(/C=C\\c2cc(OC)c(OC)c(OC)c2)cc1OC(=O)c1cccc(Cn2cc(CCOC(=O)c3cccc(Cn4nnc5c4C(=O)c4ccccc4C5=O)c3)nn2)c1", "growth": "31.2%"},
      {"smiles": "CCCCN(CCCC)C(=O)CC", "growth": "109%"},
      {"smiles": "O=C1Nc2ccc3c(c2/C1=C\\c1cc2c(cc1Br)OCO2)OCO3", "growth": "-25.7% (active)"},
      {"smiles": "O=C1/C(=C/c2ccccc2)CN(C(=O)CCN2CCC(=NO)CC2)C/C1=C\\c1ccccc1", "growth": "-6.16% (active)"},
      {"smiles": "COc1ccc2c(c1)[nH]c(=O)c1c3cc(OC)ccc3cn21", "growth": "41.3%"},
      {"smiles": "COc1ccc(Nc2nc(N)nc3c2CCN(Cc2ccc(OC)cc2OC)C3=O)cc1", "growth": "92.9%"},
      {"smiles": "Cn1ccc(=O)c(S(N)(=O)=O)c1", "growth": "67.2%"},
      {"smiles": "Cc1cc(N/N=C/c2nc(-c3ccccc3)oc2C)c2cc(Br)ccc2n1", "growth": "80%"},
      {"smiles": "Cc1nn(-c2ccc([N+](=O)[O-])cc2)c2ncnc(NCCc3ccccc3)c12", "growth": "87.2%"},
      {"smiles": "CCN(CC)CCC(CNc1ccnc2cc(Cl)ccc12)c1ccc(Cl)cc1", "note": "(stereo not drawn)", "growth": "-40.3% (active)"},
      {"smiles": "OC(c1cc2cc(Br)ccc2c2cc(Br)ccc12)C1CCCCN1", "note": "(stereo not drawn)", "growth": "-81% (active)"},
      {"smiles": "C=C1CCC2C3(C)COC(c4c(OC)cccc4OC)OC3CCC2(C)C1C/C=C1/C(=O)OCC1O", "note": "(stereo not drawn)", "growth": "172%"},
      {"smiles": "COC(=O)c1cc2cc(-c3ccc(OC)cc3)cnc2[nH]1", "growth": "-2.35% (active)"},
      {"smiles": "Cc1ccc(S(=O)(=O)n2cc(C(=O)C(=O)N3CCOCC3)c3ccccc32)cc1", "growth": "80.1%"},
      {"smiles": "COc1ccc(-c2nc(/C=N/Nc3cc(C)nc4ccc(Cl)cc34)c(C)o2)cc1", "growth": "-85.6% (active)"},
      {"smiles": "O=C1c2ccccc2-c2ccccc2C1(Cl)Cl", "growth": "-92.1% (active)"},
      {"smiles": "COc1ccc(-c2cn(-c3cccc(C(=O)/C=C/c4cc(OC)c(OC)c(OC)c4)c3)c(=O)[nH]2)cc1OC", "growth": "96%"},
      {"smiles": "CCCCCCCCCCCCNC(=O)[C@H]1CSC(c2ccsc2)N1", "note": "(stereo partly drawn)", "growth": "-13.7% (active)"},
      {"smiles": "COc1cc(C2NN=C3c4ccccc4CCC32)cc(OC)c1OC", "note": "(stereo not drawn)", "growth": "65%"},
      {"smiles": "O=C(N/N=C/C=C\\c1ccccc1)C(=O)N/N=C/C=C/c1ccccc1", "growth": "105%"},
      {"smiles": "CN1CCN(Cc2ccc(NC(=O)c3cncc(C#Cc4cnc(N)c5ccncc45)c3)cc2C(F)(F)F)CC1", "growth": "4.48% (active)"},
      {"smiles": "N=C(N)c1ccc(-c2ccc(-c3ccc4ccccc4c3)s2)cc1", "growth": "92.3%"},
      {"smiles": "COc1cc(/C=C/C(=O)c2cccc(-n3cc(-c4cc(OC)c(OC)c(OC)c4)[nH]c3=O)c2)cc(OC)c1OC", "growth": "-24.2% (active)"},
      {"smiles": "N=C(N)c1ccc(-c2ccc(-c3ccc(-c4cccs4)s3)s2)cc1", "growth": "106%"},
      {"smiles": "COc1ccc(-c2ccc(-c3ccc(C(=N)N)s3)s2)cc1Cl", "growth": "68.3%"},
      {"smiles": "O=c1[nH]c2ccc(Br)cc2c2c1C(c1ccc(Cl)cc1)c1c(ncn3nc(-c4ccco4)nc13)O2", "note": "(stereo not drawn)", "growth": "46.3%"},
      {"smiles": "N=C(N)c1ccc(-c2cc(Cl)cc(Cl)c2)cn1", "growth": "68.4%"},
      {"smiles": "Cc1nc2ncccc2nc1Nc1ccc(S(=O)(=O)Nc2cncs2)cc1", "growth": "84.1%"},
      {"smiles": "Cc1cc(N/N=C/c2nc(-c3ccccc3)oc2C)c2cc(Cl)ccc2n1", "growth": "14.4%"},
      {"smiles": "Cc1nc2ncccc2nc1Nc1ccc(S(=O)(=O)Nc2ccccn2)cc1", "growth": "82.6%"},
      {"smiles": "NC(=S)N/N=C1\\CCCC(C(F)(F)F)C1", "note": "(stereo not drawn)", "growth": "87.5%"},
      {"smiles": "Oc1ccc2cc(Br)ccc2c1-c1c(O)ccc2cc(Br)ccc12", "growth": "40.2%"},
      {"smiles": "CCC(=O)Oc1ccc(/C(=C(/C)Cc2cccc(OC)c2)c2ccc(OCCN(C)C)cc2)cc1", "growth": "91.3%"},
      {"smiles": "COC1=C(OC)C(=O)C(CCCCCCCCCC[P+](c2ccccc2)(c2ccccc2)c2ccccc2)=C(C)C1=O", "growth": "-40.6% (active)"},
      {"smiles": "O=C(CN1CCN(c2cc3c(cc2F)c(=O)c(C(=O)N/N=C/c2ccccc2O)cn3C2CC2)CC1)N/N=C\\c1ccccc1O", "growth": "5.22% (active)"},
      {"smiles": "COc1ccc(-c2ccc(-c3ccc(C(=N)N)cn3)s2)cc1OC", "growth": "110%"}
    ]}
  ]
}
